Source: PubChem BioAssay
D1 antagonist – human D1 dopamine receptor antagonism. activity change, negative = inhibition, % at 10 µM. AID 504652. HEK293 TREx D1 cells, calcium flux, dopamine EC80; active compounds read low. P21728. actives 3.2% (n = 360,000); in the data active means activity change below about -30%
Target sequence (P21728 whole entry, looked up): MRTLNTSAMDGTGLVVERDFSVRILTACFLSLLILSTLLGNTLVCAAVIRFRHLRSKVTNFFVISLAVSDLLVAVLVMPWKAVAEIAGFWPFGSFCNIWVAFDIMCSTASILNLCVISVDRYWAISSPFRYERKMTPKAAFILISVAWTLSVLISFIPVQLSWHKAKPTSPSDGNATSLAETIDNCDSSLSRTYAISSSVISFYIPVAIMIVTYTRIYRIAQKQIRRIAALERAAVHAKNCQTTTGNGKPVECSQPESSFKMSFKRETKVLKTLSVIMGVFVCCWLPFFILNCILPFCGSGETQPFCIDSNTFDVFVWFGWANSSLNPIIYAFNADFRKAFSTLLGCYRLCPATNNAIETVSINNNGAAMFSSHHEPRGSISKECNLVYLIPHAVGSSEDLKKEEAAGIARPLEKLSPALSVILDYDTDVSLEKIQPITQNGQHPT
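HEK293 T-REx cells expressing inducible, force-coupled D1 receptor; no-wash Ca dye, 30–90 min RT. Cmpd → 180 s read at 1 Hz → EC80 DA → 180 s read.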
TRHR PAM – allosterically enhances the human TRH receptor. P34981. TRHR cells, fluo-8 calcium fluorescence, EC20 TRH enhancement. enhancement, % at 2 µM. actives 0.66% (n = 360,000). AID 493056; in the data active means enhancement above about 30%
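TRHR-expressing cells loaded with fluo-8 calcium dye were read kinetically (ex 480/em 530) during compound addition, then stimulated with an EC20 of TRH (10 nM final). Enhancement of the Gq-mediated intracellular calcium response was scored.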
D1 PAM – human D1 dopamine receptor positive modulation. potentiation, % at 10 µM. actives 0.036% (n = 360,000). AID 504651. HEK293 TREx D1 cells, calcium flux, dopamine EC20 potentiation. P21728; in the data active means potentiation above about 30%
TRHR ag – TRH receptor (human) agonism; P34981; TRHR cells, calcium flux fluo-8, FDSS agonist mode; activation, % at 2 µM; actives 0.18% (n = 360,000)
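TRHR-expressing cells loaded with fluo-8 calcium dye; 23 nL library compound pin-transferred, kinetic FDSS fluorescence (Ex 480/Em 530) recorded about 180 s for agonist-induced calcium release, before a 10 nM TRH EC20 addition for potentiator mode.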
D1 agonist – human D1 receptor agonism; P21728; HEK293 T-REx D1 cells, calcium flux, agonist mode; activation, % at 2 µM; actives 1% (n = 360,000); AID 504660
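Agonism was scored from calcium flux recorded over 180 s (1 read/s) after pintool compound addition, following a 10-cycle baseline. Cells were inducible force-coupled HEK293 TREx D1, plated overnight at 30 C and loaded with no-wash calcium dye.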
Of the large screens only hits and unclear results are named; the others gave an inactive call; ! = not active in a repeat. Shown are actives, neighbours in structure and some others; about 4.6% of the full set was active somewhere. Unless noted, no stated cut-off is given here; in the data, active means activation above about 30%; inactive means the rest.

O=C(C1COc2ccccc2O1)N1CCN(c2nc3ccccc3s2)CC1 (stereo unspecified)	D1 antagonist -62
Cc1ccccc1CNC(=O)c1cccc(NC(=O)N2CCSc3ncccc32)c1	none
COc1cc(CN2CCN(C(O)(c3ccccc3)c3ccccc3)CC2)cc(OC)c1OC	D1 antagonist -66.7
Cc1ccc(NC(=S)NC2CCCCC2)cc1S(=O)(=O)N(C)C	D1 antagonist -34
Cc1cc(C)cc(NS(=O)(=O)c2ccc(-c3cc(C)no3)cc2)c1	none
Cc1ccc(S(=O)(=O)N2CCC(C(=O)OCC(=O)N(C)C3CCCCC3)CC2)cc1C	D1 antagonist -38
Cc1ccccc1NCc1nc2ccccc2n1CCOc1ccccc1	none
COc1ccccc1NC(=S)NC(=O)C1CC1	D1 antagonist -42
Cc1c(C(=O)O)oc2c1-c1nn(Cc3ccccc3Cl)cc1CC2	none
O=C(NCCc1ccc(Cl)cc1)c1cc(-c2ccncc2)nc2ccccc12	none
O=C(Nc1cccnc1)Nc1ccccc1Cl	none
COC(=O)c1ccccc1NC(=S)NC(=O)C1CCCCC1	D1 antagonist -64
Cc1ccc(NC(=O)Nc2cccc([N+](=O)[O-])c2)cc1F	D1 antagonist -57, D1 agonist 32
COc1ccc(-c2nc(=S)c3ccc4ccccc4c3[nH]2)cc1	D1 antagonist -68
COCCCn1c(=O)/c(=C\c2ccccc2OC(F)F)s/c1=C(/C#N)C(=O)NCCOC	none
CCOc1cc(C(=O)Nc2ccc([N+](=O)[O-])cn2)cc(OCC)c1OCC	D1 antagonist -51
CCCNC(=O)c1ccc2nc(-c3ccccc3)c(-c3ccccc3)nc2c1	none
O=C(N/N=C/c1c[nH]c2ccccc12)c1ccc([N+](=O)[O-])cc1Cl	D1 antagonist -48
CCCCn1c(=O)[nH]c2nc3cc(NC(C)=O)ccc3nc2c1=O	none
COc1ccc(C(=O)N/N=C/c2sc3ccccc3c2O)cc1	none
Cc1ccc(CNc2oc(-c3ccco3)nc2C#N)cc1	D1 antagonist -37
Cc1ccc(/C=C2\Oc3cc(OC(=O)N4CCOCC4)ccc3C2=O)cc1	none
CCC1=Nc2cc(C(=O)NCc3ccc(C)cc3)ccc2Sc2ccc(C)cc21	none
COc1cccc(NS(=O)(=O)c2cc(-c3cnc(C4CC4)o3)ccc2C)c1	none
O=C(Cc1cccc(C(F)(F)F)c1)Nc1ccc(S(=O)(=O)N2CCCC2)cc1	none
CC(C)(c1ccccc1)c1ccc(OCCCN2CCNCC2)cc1	D1 agonist 59
CCn1c(=O)c2sccc2n2c(CCC(=O)Nc3cc(C)cc(C)c3)nnc12	none
Cc1ccc(CS(=O)(=O)CCC(=O)NCc2cccs2)cc1	D1 antagonist -32.5
CCc1ccc(-c2cc(C(=O)N/N=C/c3c[nH]c4ccccc34)[nH]n2)cc1	TRHR PAM 36
O=C(O)c1cc(F)c(S(=O)(=O)N2CCN(S(=O)(=O)c3ccc4c(c3)OCCO4)CC2)cc1F	none
COc1ccc(N(Cc2ccccc2)S(=O)(=O)c2cccc(C(=O)NCC3CCCO3)c2)cc1 (stereo unspecified)	D1 antagonist -37
CCS(=O)(=O)N1CC(=O)N(c2ccc(C)c(C)c2)C(C)(C(=O)NC2CCCCC2)C1 (stereo unspecified)	TRHR PAM 42.3
COc1ccccc1-c1ccc(SCc2ccccc2F)nn1	D1 antagonist -40
Cc1ccc(/C=N/n2c(-c3cccc(Cl)c3)n[nH]c2=S)o1	D1 antagonist -35
COC(=O)c1c(N(S(C)(=O)=O)S(C)(=O)=O)sc2c1CCN(c1ncc(C(F)(F)F)cc1Cl)C2	none
O=C(OCC(=O)N1CCCC1=O)c1nc(Cl)c(Cl)c(Cl)c1Cl	none
CCc1cc2c(COC(=O)c3cccc(S(C)(=O)=O)c3)cc(=O)oc2cc1O	none
CC(CC(=O)Nc1cccc(S(=O)(=O)N2CCCCC2)c1)c1ccccc1 (stereo unspecified)	none
Cc1ccc(C)c(OCCSc2nc3ccccc3n2CC(=O)N2CCOCC2)c1	none
CCCCCCn1c(=O)[nH]c2nc3cc(N)c(C)cc3nc2c1=O	D1 agonist 295
O=C(CN1CCN(CCOCCO)CC1)N1c2ccccc2Sc2ccc(Cl)cc21	none
Cc1ccc(S(=O)(=O)N2CCOCC2)cc1NC(=O)COC(=O)c1cccnc1Cl	D1 antagonist -64.2
O=S(=O)(c1cccc(F)c1)N1CCC(Oc2ccc(-n3cnnn3)cc2)CC1	D1 antagonist -30
O=C(Nc1cc(Cl)ccc1-n1cncn1)c1cncc(Br)c1	D1 antagonist -45
COc1ccccc1NC(=O)CSc1ncc2c(n1)-c1cc(Cl)ccc1N(Cc1ccccc1)S2(=O)=O	D1 antagonist -33.4
CCC(CC)C(=O)Nc1cccc(C(=O)N2CCOCC2)c1	D1 antagonist -31.8
Oc1[nH]c2ccc(Br)cc2c1N=Nc1ccc(F)cc1	D1 agonist 56.4
COc1ccc(CNc2nc(-c3ccco3)nn2C(=O)c2ccccc2C)cc1	D1 antagonist -36
O=C(O)CCN(CCC(=O)O)c1ccccc1	D1 antagonist -92.7
CCOC(=O)N1CCN(CC(=O)Nc2sc(CC)cc2C(=O)c2ccc(OC)cc2)CC1	D1 antagonist -31
COc1ccc(S(=O)Cc2ccc(C(=O)NC3CC3)o2)cc1 (stereo unspecified)	none
Cc1sc2c(c1C)c(=O)n(-c1ccccc1)c(=O)n2CC(=O)c1ccc(Cl)cc1	none
O=C(Nc1cccc(Br)c1)c1ccc(Cl)c(S(=O)(=O)N2CCOCC2)c1	none
CCc1cc(=O)oc2c(C)c(O[C@@H]3O[C@H](CO)[C@@H](O)[C@H](O)[C@H]3O)ccc12	none
Cc1ccc(CNc2ncnc3onc(-c4ccc(F)cc4)c23)cc1	D1 agonist 32
COc1cc(CNCCO)cc(Cl)c1OCc1ccc(Cl)cc1Cl	D1 agonist 154
CC1(C)CC(=O)C2=C(C1)NC(=O)CC2c1ccccc1F (stereo unspecified)	D1 antagonist -30.6
CCOc1ccc(NC(=O)C2CCN(S(=O)(=O)c3c(C)noc3/C=C/c3cccs3)CC2)cc1	none
CN1CCN(S(=O)(=O)c2ccc(N(C)Cc3ccc(OC(F)F)cc3)c([N+](=O)[O-])c2)CC1	D1 antagonist -39.2
Cc1ccc(S(=O)(=O)c2c(Nc3cc(F)ccc3F)sc(C(=O)c3ccc(F)cc3)c2N)cc1	D1 antagonist -69, D1 agonist 57
Oc1ccccc1CNc1nc2ccccc2n1CCN1CCCCC1	none
CCOC(=O)c1c(NC(=O)c2ccco2)sc2c1CCCCC2	none
CN1CCc2cccc3c2[C@H]1Cc1ccc(O)c(O)c1-3	D1 antagonist -90, D1 agonist 43!
COc1ccc(-c2noc(COc3ccc(C)c(C)c3)n2)cc1OC	D1 antagonist -45
